Source: PubChem BioAssay (NCATS)
Inconclusive results are not listed. Values without a mark were called inactive. Calls of active or inactive are those of the source. Calls come from the whole dose curve; as a rule, active = well fitted curve in the direction sought with a large enough effect; inconclusive = small, poorly fitted or top-dose-only effect, or another doubt; inactive = no such curve, though single readings can be large; an effect the other way counts as inactive or inconclusive.

biological target: Aldehyde dehydrogenase, mitochondrial (Homo sapiens) (UniProt P05091); experiment: qHTS for Inhibitors of the Aldehyde Dehydrogenase Family (ALDH2) Primary screen (AID 2061308); details: ALDH2 enzyme inhibition qHTS, 1536-well; series mostly up to 56 µM; activity change, negative = inhibition: at the top concentration;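 note: plate controls were vehicle for no effect and reference inhibitor for full effect; nearly all actives have a fitted effect of over 55% in size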

| Compound | activity change, negative = inhibition |
| --- | --- |
| C=CC(C)(C)c1[nH]c2cccc3c2c1C[C@@H]1[C@@H]3[C@@H](OC(C)=O)[C@H](C)CN1C | -7.78% |
| CCOc1ccc(CCNC(=O)c2cc3sccc3n2Cc2ccc(F)cc2F)cc1OCC | 2.87% |
| C#C[C@]1(O)CC[C@H]2[C@@H]3CC[C@H]4Cc5nc6nc7ccccc7n6cc5C[C@]4(C)[C@H]3CC[C@@]21C | -1.17% |
| CCOc1ccc(CCNC(=O)c2cc3ccccc3n2CCN2CCOCC2)cc1OCC | 0.667% |
| C[C@H]1CCC/C=C/C2C[C@H](O)C[C@H]2[C@H](O)/C=C/C(=O)O1 (stereo partly specified) | 1.42% |
| O=S(=O)(Nc1cccc2ccncc12)c1ccc(NCc2cccc(Cl)c2O)cc1 | -15.5% |
| COc1ccc(N(C(=O)Oc2c(C)cccc2C)c2ccnc(Nc3ccc(N4CCN(C)CC4)cc3)n2)c(OC)c1 | 0.494% |
| CC(C)[C@]12O[C@H]1[C@@H]1O[C@]13[C@]1(O[C@H]1C[C@H]1C4=C(CC[C@@]13C)C(=O)OC4)[C@@H]2O | 10.8% |
| Oc1cccc2cc(N3CCNCC3)cnc12 | -0.0406% |
| C[C@@H]1O[C@@H](O[C@H]2CC[C@@]3(C)C(CC[C@@H]4C3CC[C@]3(C)[C@@H](C5=CC(=O)OC5)CC[C@]43O)C2)[C@H](O[C@@H]2O[C@H](CO)[C@@H](O)[C@H](O)[C@H]2O)[C@H](O)[C@H]1O (stereo partly specified) | -0.0504% [at 16.9 µM] |
| C[C@]12CC[C@H](O)CC1=CC[C@@H]1[C@@H]2CC[C@]2(C)C(=O)CC[C@@H]12 | 7.44% |

biological target: Retinaldehyde dehydrogenase 3 (Homo sapiens) (UniProt P47895); experiment: qHTS for Inhibitors of the Aldehyde Dehydrogenase Family (ALDH1A3) Confirmatory screens (AID 2061311); details: ALDH inhibition qHTS; series mostly up to 46 µM; activity change, negative = inhibition: at the top concentration; note: potency is the fitted concentration of half-maximal effect; nearly all actives have a fitted effect of over 60% in size

| Compound | Potency |
| --- | --- |
| COc1ccc(-n2c(C)cc(-c3nnc4n3CCCCC4)c2C)cc1 | 10.1 µM (active) |
| [Cl][Pt].[NH2-].[NH2-].c1ccncc1 | 11.3 µM (active) |
| COc1cccc(CNc2ccc(S(=O)(=O)Nc3nc(C)c(C)s3)cc2)c1O | 12.7 µM (active) |

biological target: Retinaldehyde dehydrogenase 3 (Homo sapiens) (UniProt P47895); experiment: qHTS for Inhibitors of the Aldehyde Dehydrogenase Family (ALDH1A3) Primary screen (AID 2061315); details: ALDH inhibition qHTS; series mostly up to 56 µM; activity change, negative = inhibition: at the top concentration;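 note: plate controls were DMSO vehicle for no effect and reference inhibitor for full effect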

| Compound | activity change, negative = inhibition |
| --- | --- |
| C=CC(C)(C)c1[nH]c2cccc3c2c1C[C@@H]1[C@@H]3[C@@H](OC(C)=O)[C@H](C)CN1C | -1.9% |
| CCOc1ccc(CCNC(=O)c2cc3sccc3n2Cc2ccc(F)cc2F)cc1OCC | 0.0092% |
| Cc1nc2ccccn2c1P(=S)(c1ccccc1)c1ccccc1 | -5.18% |
| C#C[C@]1(O)CC[C@H]2[C@@H]3CC[C@H]4Cc5nc6nc7ccccc7n6cc5C[C@]4(C)[C@H]3CC[C@@]21C | 3.85% |
| CCOc1ccc(CCNC(=O)c2cc3ccccc3n2CCN2CCOCC2)cc1OCC | -10.9% |
| COc1ccc(-n2c(C)cc(-c3nnc4n3CCCCC4)c2C)cc1 | 16.4% |
| C[C@H]1CCC/C=C/C2C[C@H](O)C[C@H]2[C@H](O)/C=C/C(=O)O1 (stereo partly specified) | 3.5% |
| S=P(c1ccccc1)(c1ccccc1)c1c(-c2ccccc2)[nH]c2ccccc12 | 1.85% |
| C=C1[C@@H](C)[C@H]2[C@H](Cc3ccccc3)NC(=O)[C@]23OC(=O)/C=C/C(=O)CCC[C@@H](C)C/C=C/[C@H]3[C@@H]1O | -15.5% |
| O=S(=O)(Nc1cccc2ccncc12)c1ccc(NCc2cccc(Cl)c2O)cc1 | -5.23% |
| COc1ccc(N(C(=O)Oc2c(C)cccc2C)c2ccnc(Nc3ccc(N4CCN(C)CC4)cc3)n2)c(OC)c1 | -10.8% |
| CC(C)[C@]12O[C@H]1[C@@H]1O[C@]13[C@]1(O[C@H]1C[C@H]1C4=C(CC[C@@]13C)C(=O)OC4)[C@@H]2O | 1.36% |
| Oc1cccc2cc(N3CCNCC3)cnc12 | -4.21% |
| O=C(O)c1ccc(O)c2ncc(N3CCCNCC3)cc12 | 2.34% |
| C[C@@H]1O[C@@H](O[C@H]2CC[C@@]3(C)C(CC[C@@H]4C3CC[C@]3(C)[C@@H](C5=CC(=O)OC5)CC[C@]43O)C2)[C@H](O[C@@H]2O[C@H](CO)[C@@H](O)[C@H](O)[C@H]2O)[C@H](O)[C@H]1O (stereo partly specified) | -11.3% [at 16.9 µM] |
| CN1CN(c2ccccc2)C2(CCN(CCCC(=O)c3ccc(F)cc3)CC2)C1=O | -27.6% |
| C[C@]12CC[C@H](O)CC1=CC[C@@H]1[C@@H]2CC[C@]2(C)C(=O)CC[C@@H]12 | -13.6% |
